Assay results taken from PubChem BioAssay AID1159580 (chemical genetic matrix, 2015).
Values joined by “and” are separate entries in the source; they are usually repeats but may differ in a detail not shown here. Equal values may be shown once. Among all 5,500 compounds or so, about 2,000 (36%) were called active. Inconclusive results (about 18%) are left out. No stated cut-off is given here; in the data, active means normalized growth mostly below about 0.91 (no sharp cut-off); inconclusive means no clear call, values can overlap the other calls; inactive means mostly above about 0.92. The list shows a part of the results.

Experiment: chemical genetic growth profiling, strain panel (AID 1159580);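 further: tested at 20 µM; growth read once vehicle control cultures reached saturation at 30 °C; 1 = growth at the plate median or of vehicle wells; lower values mean less growth of the strain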
Conditions: S. cerevisiae deletion strains, growth OD

Measured: normalized growth

COC(=O)/C(=C1\OC(=O)C(c2ccccc2)=C1O)c1ccccc1
inactive: locus YAL013W, strain DEP1, hits give low values 1.01 | locus YAL021C, strain ccr4, hits give low values 0.979 | locus YAL026C, strain drs2, hits give low values 0.979 | locus YAL030W, strain snc1, hits give low values 0.981 | locus YBL061C, strain skt5, hits give low values 0.977 | locus YBR009C, strain hhf1, hits give low values 1 | locus YBR021W, strain FUR4, hits give low values 0.963 | locus YBR023C, strain chs3, hits give low values 0.976 | locus YBR171W, strain sec66, hits give low values 0.987 | locus YBR229C, strain ROT2, hits give low values 0.993 | locus YBR231C, strain swc5, hits give low values 0.985 | locus YBR279W, strain paf1, hits give low values 0.984 | locus YCL011C, strain gbp2, hits give low values 0.979 | locus YCL016C, strain dcc1, hits give low values 0.981 | locus YCL029C, strain bik1, hits give low values 0.987 | locus YCL061C, strain MRC1, hits give low values 0.966 | locus YCL069W, strain vba3, hits give low values 0.968 | locus YCR088W, strain abp1, hits give low values 0.962 | locus YDL005C, strain med2, hits give low values 0.974 | locus YDL035C, strain GPR1, hits give low values 1 | locus YDL040C, strain nat1, hits give low values 0.969 | locus YDL074C, strain BRE1, hits give low values 1.03 | locus YDL101C, strain DUN1, hits give low values 1.01 | locus YDL134C, strain PPH21, hits give low values 0.998 | locus YDL185W, strain tfp1, hits give low values 0.987 | locus YDL192W, strain arf1, hits give low values 1 | locus YDR001C, strain nth1, hits give low values 0.958 | locus YDR069C, strain doa4, hits give low values 1.01 | locus YDR101C, strain arx1, hits give low values 1 | locus YDR137W, strain rgp1, hits give low values 0.967 | locus YDR150W, strain NUM1, hits give low values 0.987 | locus YDR159W, strain sac3, hits give low values 0.974 | locus YDR162C, strain NBP2, hits give low values 1.02 | locus YDR195W, strain ref2 0.943 | locus YDR297W, strain sur2, hits give low values 0.977 | locus YDR318W, strain mcm21, hits give low values 0.986 | locus YDR334W, strain swr1, hits give low values 0.971 | locus YDR335W, strain msn5, hits give low values 0.982 | locus YDR388W, hits give low values 0.993 | locus YDR392W, strain spt3, hits give low values 0.972 | locus YDR502C, strain sam2, hits give low values 1.01 | locus YEL003W, strain gim4, hits give low values 0.985 | locus YEL037C, strain rad23, hits give low values 0.973 | locus YEL061C, strain CIN8 (second series), hits give low values 0.964 | locus YEL061C, strain CIN8, hits give low values 0.984 | locus YER015W, strain faa2, hits give low values 0.967 | locus YER016W, strain bim1, hits give low values 0.984 | locus YER110C, hits give low values 0.997 | locus YER111C, strain swi4, hits give low values 0.976 | locus YER155C, strain BEM2 (second series), hits give low values 1 | locus YER155C, strain BEM2, hits give low values 0.994 | locus YER167W, strain BCK2, hits give low values 0.999 | locus YFR010W, strain ubp6, hits give low values 0.991 | locus YGL078C, strain dbp3, hits give low values 0.993 | locus YGL086W, strain mad1, hits give low values 1.01 | locus YGL167C, strain pmr1, hits give low values 0.951 | locus YGL173C, strain kem1, hits give low values 0.993 | locus YGL227W, strain vid30, hits give low values 0.977 | locus YGL240W, strain doc1, hits give low values 1.02 | locus YGL248W, strain PDE1, hits give low values 1 | locus YGL253W, strain hxk2, hits give low values 0.968 | locus YGR078C, strain PAC10, hits give low values 1.03 | locus YGR135W, strain pre9, hits give low values 0.995 | locus YGR229C, strain SMI1, hits give low values 0.98 | locus YGR252W, strain gcn5, hits give low values 0.984 | locus YHR013C, strain ard1, hits give low values 0.963 | locus YHR027C, strain rpn1, hits give low values 0.976 | locus YHR030C, strain SLT2, hits give low values 0.99 and 0.914 | locus YHR079C, strain IRE1 (second series), hits give low values 0.991 | locus YHR079C, strain IRE1, hits give low values 0.912 | locus YHR094C, strain hxt1, hits give low values 0.989 | locus YHR129C, strain ARP1, hits give low values 0.989 | locus YHR142W, strain chs7, hits give low values 0.93 | locus YHR200W, strain rpn10, hits give low values 0.988 | locus YIL066C, strain RNR3, hits give low values 1.01 | locus YIL073C, strain SPO22, hits give low values 1.05 | locus YIL125W, strain kgd1, hits give low values 0.974 | locus YIR030C, strain dcg1, hits give low values 0.998 | locus YJL092W, strain hpr5, hits give low values 0.959 | locus YJL095W, strain BCK1 (second series), hits give low values 0.973 | locus YJL095W, strain BCK1, hits give low values 1.05 and 0.936 | locus YJL115W, strain asf1, hits give low values 0.974 | locus YJL129C, strain trk1, hits give low values 0.917 | locus YJL134W, strain LCB3, hits give low values 0.991 | locus YJL154C, strain vps35, hits give low values 0.957 | locus YJL164C, strain tpk1, hits give low values 0.986 | locus YJL166W, strain qcr8, hits give low values 0.993 | locus YJL168C, strain set2, hits give low values 0.996 | locus YJL187C, strain SWE1 (second series), hits give low values 1.04
